Assay [1] concerns the target Serine/threonine-protein kinase pim-2 (Homo sapiens) (UniProt Q9P1W9). The settings on record: at 1 µM.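 Further: each value is a mean of the inhibition measurements against the kinase.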
Assay [2] deals with Serine/threonine-protein kinase pim-3 (Homo sapiens) (UniProt Q86V86). The settings on record: at 0.1 µM.
Assay [3] shares this target. The settings on record: at 1 µM.
In assay [4] the target is T1, MAP kinase-activated protein kinase 5 (Homo sapiens) (UniProt Q8IW41).
T1 sequence (whole entry): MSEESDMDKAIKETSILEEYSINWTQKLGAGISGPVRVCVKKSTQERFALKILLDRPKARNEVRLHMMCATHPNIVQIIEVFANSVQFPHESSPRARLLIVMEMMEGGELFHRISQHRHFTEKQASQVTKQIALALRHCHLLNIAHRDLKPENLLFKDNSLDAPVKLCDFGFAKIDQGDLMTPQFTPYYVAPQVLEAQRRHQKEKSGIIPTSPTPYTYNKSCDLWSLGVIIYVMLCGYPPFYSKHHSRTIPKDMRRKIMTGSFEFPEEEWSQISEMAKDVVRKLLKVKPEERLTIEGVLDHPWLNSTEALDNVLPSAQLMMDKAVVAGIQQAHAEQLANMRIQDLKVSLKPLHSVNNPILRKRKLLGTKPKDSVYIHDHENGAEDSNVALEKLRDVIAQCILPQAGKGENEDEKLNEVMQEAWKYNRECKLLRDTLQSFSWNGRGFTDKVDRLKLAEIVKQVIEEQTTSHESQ
Particulars: at 0.1 µM.

Assay [5] addresses T1, MAP kinase-activated protein kinase 5 (Homo sapiens). The settings on record: at 1 µM.
Assay [6] concerns the target Serine/threonine-protein kinase SIK1 (Homo sapiens) (UniProt P57059). Particulars: at 0.1 µM.
Assay [7] has the same target. The settings on record: at 1 µM.
The target in assay [8] is Serine/threonine-protein kinase SIK2 (Homo sapiens) (UniProt Q9H0K1). Particulars: at 0.1 µM.
For assay [9] the target is unchanged. The settings on record: at 1 µM.
The target in assay [10] is T2, Serine/threonine-protein kinase TBK1 (Homo sapiens) (UniProt Q9UHD2).
T2 sequence (whole entry): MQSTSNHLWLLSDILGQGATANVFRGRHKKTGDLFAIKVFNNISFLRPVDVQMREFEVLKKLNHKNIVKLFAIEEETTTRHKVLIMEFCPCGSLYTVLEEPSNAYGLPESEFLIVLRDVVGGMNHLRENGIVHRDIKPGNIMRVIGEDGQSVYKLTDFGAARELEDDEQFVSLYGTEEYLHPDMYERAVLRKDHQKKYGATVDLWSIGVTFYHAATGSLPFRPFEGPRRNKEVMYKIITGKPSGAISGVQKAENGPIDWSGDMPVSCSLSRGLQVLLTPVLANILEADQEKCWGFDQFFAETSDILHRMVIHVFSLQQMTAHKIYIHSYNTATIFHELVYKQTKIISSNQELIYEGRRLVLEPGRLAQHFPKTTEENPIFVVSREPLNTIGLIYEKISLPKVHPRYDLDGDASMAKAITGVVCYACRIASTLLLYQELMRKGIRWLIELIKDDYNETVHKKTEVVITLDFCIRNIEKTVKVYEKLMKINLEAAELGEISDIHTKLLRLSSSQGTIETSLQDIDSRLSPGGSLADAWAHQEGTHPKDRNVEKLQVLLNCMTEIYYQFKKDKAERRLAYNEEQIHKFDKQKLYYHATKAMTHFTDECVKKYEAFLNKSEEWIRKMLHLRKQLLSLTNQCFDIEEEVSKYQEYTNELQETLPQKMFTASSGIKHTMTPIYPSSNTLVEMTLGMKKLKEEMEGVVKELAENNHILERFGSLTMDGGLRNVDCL
Particulars: at 0.1 µM.

Assay [11] has as its target T2, Serine/threonine-protein kinase TBK1 (Homo sapiens). The settings on record: at 1 µM.
Assay [12] addresses T3, Testis-specific serine/threonine-protein kinase 1 (Homo sapiens) (UniProt Q9BXA7).
T3 sequence (whole entry): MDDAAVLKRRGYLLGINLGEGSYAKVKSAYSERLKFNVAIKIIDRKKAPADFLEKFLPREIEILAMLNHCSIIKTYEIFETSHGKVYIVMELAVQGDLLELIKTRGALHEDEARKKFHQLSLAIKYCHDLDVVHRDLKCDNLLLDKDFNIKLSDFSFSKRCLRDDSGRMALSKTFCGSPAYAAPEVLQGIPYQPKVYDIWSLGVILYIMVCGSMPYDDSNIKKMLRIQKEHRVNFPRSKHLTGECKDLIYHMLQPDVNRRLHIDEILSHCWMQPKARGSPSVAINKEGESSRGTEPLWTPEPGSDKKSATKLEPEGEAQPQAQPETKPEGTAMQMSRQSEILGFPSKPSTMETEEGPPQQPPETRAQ
Particulars: at 0.1 µM.

In assay [13] the target is T3, Testis-specific serine/threonine-protein kinase 1 (Homo sapiens). Particulars: at 1 µM.
Assay [14] deals with T4, Testis-specific serine/threonine-protein kinase 2 (Homo sapiens) (UniProt Q96PF2).
T4 sequence (whole entry): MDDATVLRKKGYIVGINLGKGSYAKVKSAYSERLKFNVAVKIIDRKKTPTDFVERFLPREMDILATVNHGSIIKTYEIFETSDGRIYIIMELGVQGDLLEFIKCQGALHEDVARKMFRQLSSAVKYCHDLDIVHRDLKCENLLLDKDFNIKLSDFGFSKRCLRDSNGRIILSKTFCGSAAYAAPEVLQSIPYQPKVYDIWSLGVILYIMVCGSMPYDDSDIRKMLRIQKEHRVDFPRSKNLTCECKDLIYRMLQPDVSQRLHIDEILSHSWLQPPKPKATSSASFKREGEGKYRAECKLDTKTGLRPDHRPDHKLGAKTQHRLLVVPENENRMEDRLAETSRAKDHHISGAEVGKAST
The settings on record: at 0.1 µM.

The target in assay [15] is T4, Testis-specific serine/threonine-protein kinase 2 (Homo sapiens). The settings on record: at 1 µM.
Assay [16] concerns the target Casein kinase I isoform alpha (Homo sapiens) (UniProt P48729). Particulars: at 0.1 µM.
Assay [17] has the same target. The settings on record: at 1 µM.
The target in assay [18] is Casein kinase I isoform gamma-1 (Homo sapiens) (UniProt Q9HCP0). Particulars: at 0.1 µM.
For assay [19] the target is unchanged. Particulars: at 1 µM.
For assay [20], the target named is Casein kinase I isoform gamma-2 (Homo sapiens) (UniProt P78368). Particulars: at 0.1 µM.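 Further: values are mean inhibition figures reported as part of the GSK PKIS dataset.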

Each structure is given as a SMILES string.

Casein kinase I isoform gamma-1 (Homo sapiens), sequence (Q9HCP0 whole entry, looked up, canonical isoform): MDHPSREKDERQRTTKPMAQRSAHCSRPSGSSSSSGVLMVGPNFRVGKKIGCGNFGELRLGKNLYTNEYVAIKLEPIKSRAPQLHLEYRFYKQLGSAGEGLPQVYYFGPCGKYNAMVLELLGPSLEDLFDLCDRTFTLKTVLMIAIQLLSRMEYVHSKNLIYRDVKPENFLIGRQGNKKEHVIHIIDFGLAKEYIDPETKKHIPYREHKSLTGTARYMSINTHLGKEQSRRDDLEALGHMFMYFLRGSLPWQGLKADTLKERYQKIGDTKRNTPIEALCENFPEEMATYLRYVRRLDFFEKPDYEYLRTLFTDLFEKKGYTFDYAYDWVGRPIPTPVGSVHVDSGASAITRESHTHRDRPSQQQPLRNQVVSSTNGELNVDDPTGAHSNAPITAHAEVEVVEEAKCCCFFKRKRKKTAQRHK
Serine/threonine-protein kinase SIK2 (Homo sapiens), sequence (Q9H0K1 whole entry, looked up): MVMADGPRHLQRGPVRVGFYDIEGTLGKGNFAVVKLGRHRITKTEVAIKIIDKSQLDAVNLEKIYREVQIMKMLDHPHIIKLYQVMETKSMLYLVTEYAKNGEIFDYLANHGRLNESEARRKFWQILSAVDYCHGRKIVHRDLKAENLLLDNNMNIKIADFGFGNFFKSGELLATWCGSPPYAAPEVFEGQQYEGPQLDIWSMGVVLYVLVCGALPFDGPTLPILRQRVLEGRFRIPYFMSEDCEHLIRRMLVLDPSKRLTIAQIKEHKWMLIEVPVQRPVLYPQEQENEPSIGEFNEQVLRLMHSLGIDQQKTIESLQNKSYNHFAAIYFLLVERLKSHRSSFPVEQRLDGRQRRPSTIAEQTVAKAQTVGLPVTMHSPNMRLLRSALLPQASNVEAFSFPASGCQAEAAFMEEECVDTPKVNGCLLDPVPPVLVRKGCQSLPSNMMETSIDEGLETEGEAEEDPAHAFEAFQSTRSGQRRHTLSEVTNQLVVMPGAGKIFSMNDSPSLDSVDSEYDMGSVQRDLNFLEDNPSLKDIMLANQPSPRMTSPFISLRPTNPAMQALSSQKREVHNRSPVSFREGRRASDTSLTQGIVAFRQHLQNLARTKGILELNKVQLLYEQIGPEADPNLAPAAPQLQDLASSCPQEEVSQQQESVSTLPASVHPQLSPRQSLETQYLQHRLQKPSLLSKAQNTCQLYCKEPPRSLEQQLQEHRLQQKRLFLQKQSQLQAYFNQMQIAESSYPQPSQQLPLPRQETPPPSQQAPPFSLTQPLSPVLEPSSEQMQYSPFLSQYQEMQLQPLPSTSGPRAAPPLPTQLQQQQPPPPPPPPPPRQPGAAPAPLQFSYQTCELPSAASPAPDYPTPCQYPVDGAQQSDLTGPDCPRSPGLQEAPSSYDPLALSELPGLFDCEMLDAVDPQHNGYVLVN
Casein kinase I isoform gamma-2 (Homo sapiens), sequence (P78368 whole entry, looked up, canonical isoform): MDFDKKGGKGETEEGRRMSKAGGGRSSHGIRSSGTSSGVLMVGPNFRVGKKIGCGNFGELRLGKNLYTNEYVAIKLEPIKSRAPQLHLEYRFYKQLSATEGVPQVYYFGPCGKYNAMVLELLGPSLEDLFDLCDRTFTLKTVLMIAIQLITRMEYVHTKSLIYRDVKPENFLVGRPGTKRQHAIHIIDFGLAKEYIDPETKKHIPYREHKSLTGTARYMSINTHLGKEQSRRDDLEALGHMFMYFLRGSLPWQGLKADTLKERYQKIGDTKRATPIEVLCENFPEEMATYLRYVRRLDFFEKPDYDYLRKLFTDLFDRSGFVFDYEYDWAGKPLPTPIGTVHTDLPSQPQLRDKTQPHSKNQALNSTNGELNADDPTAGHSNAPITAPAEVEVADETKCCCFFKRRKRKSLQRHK
Casein kinase I isoform alpha (Homo sapiens), sequence (P48729 2-337 limits assumed): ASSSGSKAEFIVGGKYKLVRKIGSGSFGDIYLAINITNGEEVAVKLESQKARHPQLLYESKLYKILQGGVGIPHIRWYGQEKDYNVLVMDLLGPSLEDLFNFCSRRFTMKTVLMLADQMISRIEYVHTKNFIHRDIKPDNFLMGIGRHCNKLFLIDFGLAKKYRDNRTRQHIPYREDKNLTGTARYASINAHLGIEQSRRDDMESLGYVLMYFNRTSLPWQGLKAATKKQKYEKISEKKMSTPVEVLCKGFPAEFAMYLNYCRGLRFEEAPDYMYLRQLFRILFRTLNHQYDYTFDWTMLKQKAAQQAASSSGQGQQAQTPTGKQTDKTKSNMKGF
Serine/threonine-protein kinase SIK1 (Homo sapiens), sequence (P57059 whole entry): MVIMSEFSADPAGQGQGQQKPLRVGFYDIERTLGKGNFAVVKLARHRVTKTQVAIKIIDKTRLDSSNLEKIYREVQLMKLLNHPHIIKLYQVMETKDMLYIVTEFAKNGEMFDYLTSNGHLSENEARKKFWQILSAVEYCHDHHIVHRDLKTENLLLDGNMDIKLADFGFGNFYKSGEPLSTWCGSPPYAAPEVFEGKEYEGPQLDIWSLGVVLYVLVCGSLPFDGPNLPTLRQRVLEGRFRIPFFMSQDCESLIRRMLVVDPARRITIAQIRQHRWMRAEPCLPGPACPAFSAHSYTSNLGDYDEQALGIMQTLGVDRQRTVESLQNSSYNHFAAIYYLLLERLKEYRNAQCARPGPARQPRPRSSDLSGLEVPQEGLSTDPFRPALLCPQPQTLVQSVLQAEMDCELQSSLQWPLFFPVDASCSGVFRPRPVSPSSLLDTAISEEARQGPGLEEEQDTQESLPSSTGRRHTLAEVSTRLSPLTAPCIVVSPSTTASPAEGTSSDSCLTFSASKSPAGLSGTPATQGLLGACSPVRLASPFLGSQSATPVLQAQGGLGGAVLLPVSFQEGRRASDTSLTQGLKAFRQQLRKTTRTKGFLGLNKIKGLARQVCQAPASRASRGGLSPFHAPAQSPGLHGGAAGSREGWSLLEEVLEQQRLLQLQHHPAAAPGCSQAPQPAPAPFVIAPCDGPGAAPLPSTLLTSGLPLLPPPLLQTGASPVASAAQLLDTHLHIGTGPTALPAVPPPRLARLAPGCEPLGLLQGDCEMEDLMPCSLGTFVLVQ
Serine/threonine-protein kinase pim-2 (Homo sapiens), sequence (Q9P1W9 whole entry, looked up): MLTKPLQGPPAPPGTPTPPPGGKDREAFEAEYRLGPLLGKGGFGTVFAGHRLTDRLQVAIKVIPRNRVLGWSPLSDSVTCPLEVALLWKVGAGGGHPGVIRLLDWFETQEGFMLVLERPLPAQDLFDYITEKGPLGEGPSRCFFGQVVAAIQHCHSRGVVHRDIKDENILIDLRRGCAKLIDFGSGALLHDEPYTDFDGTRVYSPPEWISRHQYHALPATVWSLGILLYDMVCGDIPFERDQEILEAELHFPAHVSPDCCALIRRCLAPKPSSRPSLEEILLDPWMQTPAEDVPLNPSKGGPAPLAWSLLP

What is called inhibition is the relative decrease from the control value, in per cent. For the compound `CS(=O)(=O)Nc1ccc(-c2ccc3c(NC(=O)C4CC4)n[nH]c3c2)cc1`, the inhibition in assay [1] was 4%; in assay [2], 0.02%; in assay [3], 2.14%; in [4], 0.66%; in assay [5] it was -1.55%; in assay [6] it was 3.97%. The inhibition in assay [7] stood at 5.51%; in [8], 5.95%; in assay [9], 1.37%; in assay [10], 0.86%; in [11] it was 7.65%; in assay [12] it was 2.9%. For the same compound, the inhibition in [13] is 2.78%; in assay [14], 0.58%; in [15] it was -0.76%; in assay [16], -2.5%; in assay [17], 3.8%; in [18], 2.55%. Besides, the inhibition in [19] turned out to be 4.34%; in [20], 1.91%.

Regarding `COC(=O)Nc1nc2cc(Oc3ccc(NC(=O)Nc4ccccc4)cc3)ccc2[nH]1`, the inhibition in assay [1] is 0.64%; in assay [2] it was -0.27%; in assay [3] it was 0.79%; in assay [4] it was 1.73%; in assay [5], 2.59%; in assay [6] it was 1.17%. The inhibition in assay [7] is 7.79%; in assay [8], 1.28%; in assay [9], 9.23%; in assay [10], -0.2%; in assay [11], 2.25%; in assay [12] it was 3.86%. Also, the inhibition came to 4.03% in assay [13]; 2.21% in [14]; 4.11% in [15]; 0.93% in assay [16]; 2.7% in assay [17]; 2.12% in assay [18]. Moreover, the inhibition in assay [19] came to 2.12%; in [20], 2.17%.

`NS(=O)(=O)c1cccc(N/C=C2\C(=O)Nc3ccccc32)c1`: the inhibition in assay [1] was 0.69%; in assay [2], -0.71%; in [3] it was -2.38%; in assay [4], 1.17%; in [5] it was 1.53%; in assay [6], 5.29%. Besides, the inhibition was 10.8% in assay [7]; -0.72% in assay [8]; 11.3% in assay [9]; 3.79% in assay [10]; 14.4% in assay [11]; 4.45% in assay [12]. The inhibition in [13] came out at 4.78%; in assay [14], 1.7%; in assay [15], 1.39%; in assay [16] it was 8.16%; in assay [17], 21.6%; in [18], 4.71%. Moreover, the inhibition in [19] was determined as 10.6%; in assay [20] it was 3.71%.

On to `CC1=C(C(=O)Nc2ccc3[nH]ncc3c2)C(c2ccc(F)cc2)N=C(c2ccc(C(F)(F)F)nc2)N1` (stereo not given), for which the inhibition in assay [1] was 0.66%; in [2], 0.08%; in assay [3], -1.05%; in [4] it was 0.55%; in assay [5], 0.22%; in assay [6], 4.91%. Also, the inhibition in assay [7] is 4.39%; in assay [8] it was 2.09%; in assay [9] it was 4.41%; in [10], -0.16%; in [11], 2.03%; in assay [12], 1.72%. The inhibition in [13] is -0.03%; in [14], 0.88%; in assay [15] it was -1.54%; in assay [16], 0.89%; in assay [17] it was 2.81%; in assay [18] it was 3.19%. Also, the inhibition in assay [19] was 2.72%; in [20], 0.59%.

Regarding `COC(=O)Nc1nc2ccc(Oc3ccc(NC(=O)Nc4cc(C(F)(F)F)ccc4F)cc3)cc2s1`, the inhibition in assay [1] is 0.12%; in assay [2] it was 0.39%; in assay [3] it was 0.5%; in assay [4] it was 0.07%; in assay [5] it was -0.36%; in assay [6], -0.78%. Besides, the inhibition in [7] was 0.54%; in assay [8] it was 0.97%; in assay [9] it was -6.65%; in assay [10], -0.35%; in assay [11], -0.01%; in assay [12] it was 0.44%. Also, the inhibition in assay [13] is 1.02%; in assay [14] it was -1.47%; in assay [15] it was 0.19%; in [16], -1.12%; in assay [17], 3.01%; in [18], -0.2%. Moreover, the inhibition in [19] is -0.02%; in assay [20], -0.36%.

As to `N#Cc1ccc2c(-c3ccnc(NC4CC4)n3)c(-c3ccc(F)cc3)nn2c1`, the inhibition is 0.72% in [1]; -0.27% in assay [2]; -0.29% in assay [3]; 0.61% in [4]; -0.5% in [5]; 4.86% in assay [6]. The inhibition in [7] was found to be 23.5%; in assay [8], 24.1%; in [9], 68.9%; in assay [10], 1.15%; in [11] it was 0.07%; in assay [12], 1.44%. The inhibition in assay [13] is -1.14%; in assay [14], 1.07%; in [15], -0.63%; in [16] it was 3.72%; in assay [17], 30.1%; in assay [18] it was 1.85%. In addition, the inhibition in [19] stood at 4.03%; in assay [20] it was 2%.

For the compound `NS(=O)(=O)c1ccc(N/N=C2\C(=O)Nc3ccc(C(=O)NCc4ccncc4)cc32)cc1`, the inhibition in assay [1] stood at 4.93%; in [2] it was 1.9%; in assay [3] it was 8.56%; in assay [4] it was 1.84%; in [5], 6.01%; in [6] it was 3.99%. Moreover, the inhibition in assay [7] was 19.8%; in assay [8], 6.03%; in assay [9], 17.1%; in assay [10] it was 3.83%; in assay [11], 44%; in assay [12], 5.34%. Further, the inhibition amounted to 20.7% in [13]; 2.55% in assay [14]; 2.67% in assay [15]; 1.19% in assay [16]; 2.77% in [17]; 2.33% in assay [18]. The figures for the inhibition in assay [19] and in assay [20] were 4.19% and 1.94%, respectively.

`NC(=O)c1ccc2c(-c3ccnc(NCCCO)n3)c(-c3ccc(F)cc3)nn2c1`: the inhibition was 1.11% in [1]; -0.5% in [2]; -0.27% in [3]; 1.47% in [4]; 1.16% in assay [5]; 3.64% in assay [6]. Moreover, the inhibition in assay [7] turned out to be 16%; in [8], 9.22%; in [9], 40.4%; in assay [10], 4.13%; in assay [11], 4.69%; in assay [12], 3.95%. Also, the inhibition in assay [13] came to 3.68%; in assay [14] it was 2.67%; in [15] it was 2.23%; in assay [16], 25.3%; in [17] it was 67.6%; in assay [18], 7.1%. Besides, the figures for the inhibition in assay [19] and in assay [20] were 19.8% and 5.87%, respectively.

For `FC(F)(F)CNc1nccc(-c2cnn3ncccc23)n1`, the inhibition is 1.1% in assay [1]; -0.3% in assay [2]; 1.93% in assay [3]; 1.14% in [4]; 0.15% in [5]; 2.46% in assay [6]. The inhibition is 1.86% in assay [7]; -0.9% in assay [8]; 0.27% in [9]; 1.42% in [10]; 0.21% in assay [11]; 3.33% in assay [12]. Besides, the inhibition in assay [13] was 2.64%; in assay [14], -0.54%; in assay [15], -0.28%; in assay [16], 3.2%; in assay [17] it was 23.5%; in assay [18] it was 2.54%. Besides, the inhibition in [19] worked out at 6.11%; in assay [20] it was 3.35%.

The values are drawn from ChEMBL document CHEMBL1961873, “Compounds: GSK PKIS; Assays: Nanosyn kinase panel” (2012).
